From PubChem BioAssay AID1347428 (National Center for Advancing Translational Sciences (NCATS), 2020)
The campaign covered roughly 91,000 compounds. About 290 (0.32%) were called active. Where a call stands in place of a potency, no number is given. Roughly 7% stayed inconclusive and do not appear here. Calls follow the shape of the dose curve; as a rule, active = well fitted inhibition curve with a large enough effect; inconclusive = small, poorly fitted or top-dose-only effect; inactive = no such curve, though single readings can be large or run the other way. The sample as a whole holds a higher share of actives than the screen did.

Target: Single-stranded DNA cytosine deaminase (Homo sapiens) (UniProt Q9GZX7)
Experiment: Primary qHTS assay for inhibitors of Activation Induced Cytidine Deaminase (AID): AID signal; also: nearly all actives have a fitted effect of over 25% in size
Conditions: AID deamination FRET fluorescence, UDG-coupled, 4 h; series mostly up to 115 µM
From the text: Assay Provider (PI) Patricia Gearhart Ph.D.
National Institute on Aging
National Institute of Health (NIH), Bethesda, MD
Assay Provider (PI) Rahul Kohli Ph.D.
Perelman School of Medicine
University of Pennsylvania, Philadelphia, PA
Activation-Induced Deaminase (AID) is a cytosine deaminase which converts cytosine into uracil within stretches of ssDNA. The presence of uracil in DNA initiates a cascade of mutagenic DNA repair to introduce point mutations and DNA double strand breaks. Specific targeting of AID to the immunoglobulin heavy chain loci (Igh) promotes mutagenesis in the antibody variable region for somatic hypermutation (SHM) or switch regions leading to class switch recombination (CSR). However, AID also plays a role in accumulating unnecessary mutations across the genome. Mis-targeting of AID results in the initiation of tumor development and leads to greater drug resistance among cancer cells when continually expressed. To identify an AID inhibitor, a small molecule library will be screened in collaboration with NCATS core facility at NIH. To confirm biological function, inhibitors will be examined in an in vitro murine B-cell activation assay and subsequent secondary validation screens. Top molecules will be further screened to identify inhibitory efficacy against a wild type primary splenocytes assay. Using these approaches, we hope to identify a small molecule with great efficacy and low toxicity for use as a molecular probe to further characterize AID's intricacies, or even as a therapeutic.
A FRET based analysis of cytosine deamination, was developed to identify potential inhibitors of AID catalytic activity. This screen has two signal output, Read 1 evaluates the AID inhibition response. The second readout (Read 2) evaluates UDG response and is uses as a counterscreen to exclude false positive inhibitors. Inhibition in AID and inactivity in the UDG signal is the desired outcome for this assay.
SEQUENCE No. (e.g., 1, 2, 3, etc.); […] (e.g., Cells, Incubation, Reagent, etc.); VALUE; DESCRIPTION
1a; Reagent; 3 uL; [4/3x] 1 uM AID/2.67 U/mL UDG
1b; Reagent; 3 uL; 2 U/mL UDG
1c; Reagent; 3 uL; 1 uM AID
2a; Compound; 46 nL; Follow-up plates (0.64 uM - 10 mM)
2b; Control; 46 nL; ATA ([…] - 10 mM)
3; Time; 10 min; incubation at room temperature
5; Time; 4 hr; incubation at room temperature
6; Reagent; 4 uL; [2x] 250 mM NaOH
7; Time; 15 sec; centrifuge at 1000 rpm
8; Time; 30 min; incubation at room temperature
9a; Detection; fluorescence (Read 1: AID); EnVision (PerkinElmer) plate reader, 540 excitation and 590 emission filters
9b; Detection; fluorescence (Read 2: UDG); EnVision (PerkinElmer) plate reader, 560 excitation and 665 emission filters
NOTES (numbers refer to sequence above)
1a; Reagents were dispensed in a medium-binding black solid-bottom Greiner plates (789176F) using a BioRptr liquid dispenser. Dispense 3 uL of [4/3x] 1 uM AID (provided by Kohli lab) and [4/3x] 2 U/mL UDG (NEB M0280L) into columns 1, 2, 5 to 48.
1b; Dispense 3 uL of [4/3x] 2 U/mL UDG into column 3.
1c; Dispense 3 uL of [4/3x] 1 uM AID into column 4.
2a; Compound (7-points [uM] (0.64; 3.2; 16; 80; 400; 2,000; 10,000; 20,000) double pin-transferred (Dip Factor = 2) using the Kalypsys (Wako USA) pintool equipped with a 1536 pinhead for a final concentration range of 7.32 nM - 114 uM. […]
9a; Fluorescence signal (column label AID) was read using the EnVision plate reader. […]
Potency is read from the fitted curve at half-maximal effect.

Sequence of Single-stranded DNA cytosine deaminase (Homo sapiens) (Q9GZX7 whole entry, looked up): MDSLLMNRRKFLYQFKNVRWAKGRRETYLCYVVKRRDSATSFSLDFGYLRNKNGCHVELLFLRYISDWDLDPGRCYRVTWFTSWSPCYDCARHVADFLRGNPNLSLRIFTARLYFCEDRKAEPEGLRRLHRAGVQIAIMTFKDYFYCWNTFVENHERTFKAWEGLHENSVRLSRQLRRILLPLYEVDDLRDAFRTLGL

Question: With `CC(=O)c1c(O)c(C)c(O)c(Cc2c(O)c3c(c(C(=O)/C=C/c4ccccc4)c2O)OC(C)(C)C=C3)c1O` as the molecule, how does the Potency read?
Answer: Its Potency is 28.2 µM (active).

Question: `O=C(O)CCS(=O)(=O)C(Cl)Cl` was tested. Which Potency did it give?
Answer: The Potency was “inactive”.

Question: With `Cc1cccc2c(CCN)c[nH]c12` as the molecule, how does the Potency read?
Answer: The Potency was “inactive”.

Question: With `COC1CC(OC2CCC3(C=O)[C@H]4CCC5(C)C(C6=CC(=O)OC6)CCC5(O)[C@@H]4CCC3(O)C2)OC(C)C1O` (stereo not given in full) as the molecule, how does the Potency read?
Answer: The Potency was “inactive”.

Question: With `COc1cccc(CNCCc2ccccc2)c1` as the molecule, how does the Potency read?
Answer: Its Potency is “inactive”.
